Laboratory results reported in PubChem BioAssay (EPA / NIEHS).
Several values for one entry are separate records, joined by “and”; a condition that tells them apart may be missing. Identical values can stand only once. Inconclusive results are not listed. The source holds several records for some structures; these can differ, active in one and inactive in another. Activity calls are given as the source filed them. The calls were made as follows, unless noted: active = hit-call score of the fitted dose curve at least 0.9, where 1 is the maximum; inactive = score below 0.9.

Assays:
[1] = read-out: Collagen I, COL1A1 (gene 1277); assay: BSK_MyoF_CollagenI: BioMAP Diversity Plus: MyoF Assay for Collagen I Biomarker Activity (AID 2284238); conditions: primary human lung fibroblasts
Procedure, shortened: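 Multiplexed primary human lung fibroblast system; Collagen I measured by ELISA at 24 h post-dose. Increases are referenced to DMSO.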

[2] = read-out: Collagen III, COL3A1 (gene 1281); assay: BSK_MyoF_CollagenIII: BioMAP Diversity Plus: MyoF Assay for Collagen III Biomarker Activity (AID 2284239); conditions: primary human lung fibroblasts
Procedure, shortened: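 Compounds are added to primary human lung fibroblasts and left for 24 hours. Collagen III is then quantified by ELISA. Analysis takes DMSO as baseline and fits increases in signal.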

[3] = CCTE_Mundy_HCI_hNP1_CellTiter: CCTE's Cell Titer-Glo 2 Assay in human neuroprogenitor cells for Viability, Mundy Lab (AID 2284241; active = hit-call score of the fitted dose curve at least 0.9, where 1 is the maximum)
Procedure, shortened: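 Measures ATP content in human neural progenitors derived from WA09 embryonic cells. Read-out at 26.5 hours after dosing, with DMSO serving as the negative control and baseline.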

[4] = read-out: Interleukin 17F (IL17F), IL17F (gene 112744); assay: BSK_BT_xIL17F: BioMAP Diversity Plus: BT Assay for Interleukin 17F (IL17F) Biomarker Activity (AID 2284243); conditions: primary human B cells with PBMC
Procedure, shortened: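 Measures secreted IL-17F from a human B cell plus PBMC co-culture at 24 h post-dose by Luminex xMAP, with DMSO defining baseline activity.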

[5] = read-out: Actin alpha 1 (ACTA1), ACTA1 (gene 58); assay: BSK_MyoF_ACTA1: BioMAP Diversity Plus: MyoF Assay for Actin alpha 1 (ACTA1) Biomarker Activity (AID 2284244); conditions: primary human lung fibroblasts
Procedure, shortened: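 Lung fibroblasts, human primary, 24 h compound exposure → a-SMA ELISA. Positive-direction fit vs DMSO control.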

[6] = read-out: Interleukin 2 (IL2), IL2 (gene 3558); assay: BSK_BT_xIL2: BioMAP Diversity Plus: BT Assay for Interleukin 2 (IL2) Biomarker Activity (AID 2284245); conditions: primary human B cells with PBMC
Procedure, shortened: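 B cell + PBMC co-culture (human primary), compound added, 24 h incubation; secreted IL-2 measured multiplexed on Luminex xMAP; gain-of-signal fit vs DMSO.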

[7] = read-out: Basic fibroblast growth factor (bFGF), FGF2 (gene 2247); assay: BSK_MyoF_bFGF: BioMAP Diversity Plus: MyoF Assay for Basic fibroblast growth factor (bFGF) Biomarker Activity (AID 2284246); conditions: primary human lung fibroblasts
Procedure, shortened: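 ELISA-measured bFGF level serves as the read-out, taken 24 h after chemical dosing of human lung fibroblasts. Values represent signal gain over the DMSO negative control.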

[8] = read-out: Collagen IV, COL4A1 (gene 1282); assay: BSK_MyoF_CollagenIV: BioMAP Diversity Plus: MyoF Assay for Collagen IV Biomarker Activity (AID 2284247); conditions: primary human lung fibroblasts
Procedure, shortened: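 Steps: dose human lung fibroblasts; culture 24 h; quantify Collagen IV by ELISA; fit increase versus DMSO control. Parallel SRB total-protein staining (0.1% SRB after 10% TCA fixation, 560 nm) tracks overt cytotoxicity.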

[9] = read-out: Monokine induced gamma interferon (MIG), CXCL9 (gene 4283); assay: BSK_KF3CT_MIG: BioMAP Diversity Plus: KF3CT Assay for Monokine induced gamma interferon (MIG) Biomarker Activity (AID 2284248); conditions: primary human keratinocytes with fibroblasts
Procedure, shortened: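 The assay uses a co-culture of human keratinocytes and foreskin fibroblasts. Measurement occurs 24 hours after dosing, with MIG detected by ELISA and the DMSO control as baseline.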

[10] = read-out: Vascular cell adhesion molecule 1 (VCAM1), VCAM1 (gene 7412); assay: BSK_BF4T_VCAM1: BioMAP Diversity Plus: BF4T Assay for Vascular cell adhesion molecule 1 (VCAM1) Biomarker Activity (AID 2284249); conditions: primary human bronchial epithelial cells with fibroblasts
Procedure, shortened: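 Human bronchial epithelial cell and dermal fibroblast co-culture exposed 24 h. VCAM-1 measured by ELISA; parallel SRB total-protein staining for cytotoxicity. Fitted in positive direction relative to DMSO.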

[11] = read-out: Collagen I, COL1A1 (gene 1277); assay: BSK_hDFCGF_CollagenI: BioMAP Diversity Plus: hDFCGF Assay for Collagen I Biomarker Activity (AID 2284250); conditions: primary human foreskin fibroblasts
Procedure, shortened: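 Human skin primary fibroblasts dosed with test chemical, harvested at 24 h, Collagen I quantified by ELISA; parallel SRB staining (0.1% SRB after 10% TCA fixation, 560 nm) tracked cytotoxicity.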

[12] = read-out: Interferon-inducible T-cell alpha chemoattractant (ITAC), CXCL11 (gene 6373); assay: BSK_hDFCGF_ITAC: BioMAP Diversity Plus: hDFCGF Assay for Interferon-inducible T-cell alpha chemoattractant (ITAC) Biomarker Activity (AID 2284251); conditions: primary human foreskin fibroblasts
Procedure, shortened: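 ELISA readout of I-TAC after 24 h chemical exposure; human dermal foreskin fibroblast primary cells. Positive-direction fitting vs DMSO baseline. Parallel SRB total-protein staining (0.1% SRB after 10% TCA fixation, 560 nm) flags cytotoxicity.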

[13] = read-out: Plasminogen activator inhibitor-1 (PAI1), SERPINE1 (gene 5054); assay: BSK_KF3CT_PAI1: BioMAP Diversity Plus: KF3CT Assay for Plasminogen activator inhibitor-1 (PAI1) Biomarker Activity (AID 2284252); conditions: primary human keratinocytes with fibroblasts
Procedure, shortened: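 ELISA read-out of PAI-1 taken 24 h after chemical treatment of a human skin primary co-culture of keratinocytes and foreskin fibroblasts. Increases over DMSO-treated wells defined activity.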

[14] = read-out: Monocyte Chemoattractant Protein-1 (MCP1), CCL2 (gene 6347); assay: BSK_IMphg_MCP1: BioMAP Diversity Plus: IMphg Assay for Monocyte Chemoattractant Protein-1 (MCP1) Biomarker Activity (AID 2284253); conditions: primary human endothelial cells with macrophages
Procedure, shortened: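 Human venular endothelial cells co-cultured with macrophages; MCP-1 measured by ELISA 24 hours post-dose and fitted against DMSO. Cytotoxicity monitored by SRB total-protein staining in parallel cultures.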

[15] = read-out: Interleukin-8 (IL8), CXCL8 (gene 3576); assay: BSK_KF3CT_IL8: BioMAP Diversity Plus: KF3CT Assay for Interleukin-8 (IL8) Biomarker Activity (AID 2284254); conditions: primary human keratinocytes with fibroblasts
Procedure, shortened: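 ELISA detection of IL-8 from a human skin co-culture, keratinocytes with foreskin fibroblasts, at 24 h following chemical exposure, with gain of signal scored against DMSO controls.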

[16] = read-out: Macrophage Inflammatory Protein-1 Alpha (MIP1a), CCL3 (gene 6348); assay: BSK_IMphg_MIP1a: BioMAP Diversity Plus: IMphg Assay for Macrophage Inflammatory Protein-1 Alpha (MIP1a) Biomarker Activity (AID 2284255); conditions: primary human endothelial cells with macrophages
Procedure, shortened: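 Co-culture of human venular endothelial cells and macrophages exposed to compounds for 24 h; MIP-1a measured by ELISA relative to DMSO. Cytotoxicity assessed in parallel cultures by sulforhodamine B total-protein staining at 560 nm.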

[17] = read-out: Plasminogen activator inhibitor-1 (PAI1), SERPINE1 (gene 5054); assay: BSK_MyoF_PAI1: BioMAP Diversity Plus: MyoF Assay for Plasminogen activator inhibitor-1 (PAI1) Biomarker Activity (AID 2284256); conditions: primary human lung fibroblasts
Procedure, shortened: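 Activity reflects increased PAI-1, determined by ELISA and compared with DMSO, in human lung fibroblasts treated for 24 h.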

[18] = read-out: CD69, CD69 (gene 969); assay: BSK_IMphg_CD69: BioMAP Diversity Plus: IMphg Assay for CD69 Biomarker Activity (AID 2284257); conditions: primary human endothelial cells with macrophages
Procedure, shortened: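 Human venular endothelial cells co-cultured with macrophages; CD69 quantified by ELISA 24 h after compound addition. Activity fitted in the positive direction relative to DMSO baseline; cytotoxicity tracked in parallel cultures via SRB total-protein staining.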

[19] = read-out: Eotaxin 3, CCL26 (gene 10344); assay: BSK_BF4T_Eotaxin3: BioMAP Diversity Plus: BF4T Assay for Eotaxin 3 Biomarker Activity (AID 2284258); conditions: primary human bronchial epithelial cells with fibroblasts
Procedure, shortened: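 Co-culture of human bronchial epithelial cells and dermal fibroblasts, exposed to chemicals for 24 h versus DMSO. Eotaxin-3 quantified by ELISA; cytotoxicity checked in parallel cultures by sulforhodamine B total-protein staining.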

[20] = read-out: Monocyte Chemoattractant Protein-1 (MCP1), CCL2 (gene 6347); assay: BSK_BF4T_MCP1: BioMAP Diversity Plus: BF4T Assay for Monocyte Chemoattractant Protein-1 (MCP1) Biomarker Activity (AID 2284259); conditions: primary human bronchial epithelial cells with fibroblasts
Procedure, shortened: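 Co-culture of bronchial epithelial cells and dermal fibroblasts dosed with chemical; MCP-1 measured by ELISA 24 h later. Activity fitted in positive direction versus DMSO; cytotoxicity checked by SRB staining in parallel cultures.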

Measured: AC50

C=CC(=O)OCC(F)(F)C(F)(F)C(F)(F)COC(=O)C=C
inactive: [3] | [8] | [11]
active: [1] 9.95 µM and 11.1 µM | [2] 13.9 µM and 14.7 µM | [4] 2.89 µM and 3.25 µM | [5] 8.23 µM and 4.42 µM | [6] 9.03 µM and 9.56 µM | [7] 15.9 µM and 14.7 µM | [9] 23.2 µM and 22.2 µM | [10] 7.91 µM and 8.05 µM | [12] 733 nM and 1.58 µM | [13] 22.7 µM and 21.2 µM | [14] 37.9 µM and 36.8 µM | [15] 14.7 µM and 14.9 µM | [16] 47.1 µM and 48 µM | [17] 14.2 µM and 14.7 µM | [18] 54.8 µM and 44 µM | [19] 14.8 µM and 17 µM | [20] 15.3 µM and 11.7 µM

OC(O)C(F)(F)C(F)(F)F
not listed: [3]
inactive: all other assays above

OCCCC(F)(F)C(F)(F)C(F)(F)C(F)(F)C(F)(F)C(F)(F)C(F)(F)C(F)(F)F
inactive: [3] | [8] | [11]
active: [1] 13 µM and 10.9 µM | [2] 13.5 µM and 12.2 µM | [4] 22.4 µM and 19.1 µM | [5] 10.3 µM and 10.6 µM | [6] 43.4 µM and 46.9 µM | [7] 10.1 µM and 9.64 µM | [8] 7.39 µM | [9] 14.8 µM and 15.3 µM | [10] 13.9 µM and 16.8 µM | [12] 7.67 µM and 5.74 µM | [13] 12.7 µM and 9.08 µM | [15] 17.1 µM and 13.7 µM | [16] 41 µM and 56.7 µM | [17] 16.5 µM and 11.1 µM | [18] 40.1 µM and 48.6 µM | [19] 24.7 µM and 24.9 µM | [20] 21.6 µM and 18 µM

NC(=O)C(F)(F)C(F)(F)C(F)(F)C(F)(F)C(F)(F)C(F)(F)C(F)(F)F
inactive: [1] | [2] | [3] | [4] | [5] | [6] | [7] | [8] | [9] | [10] | [11] | [12] | [13] | [15] | [16] | [17] | [18] | [19] | [20]
active: [6] 30 µM | [18] 23.5 µM

FC(F)(F)C(F)(F)C(F)(F)C(F)(F)C(F)(F)C(F)(F)C(F)(F)CCI
inactive: [1] | [2] | [4] | [5] | [6] | [7] | [8] | [9] | [10] | [11] | [12] | [13] | [15] | [16] | [17] | [18] | [19] | [20]
active: [12] 3.33 µM

COC(F)(C(F)F)C(F)(F)F (stereo unspecified)
active: [5] 556 nM
inactive: [1] | [2] | [4] | [5] | [6] | [7] | [8] | [9] | [10] | [11] | [12] | [13] | [15] | [16] | [17] | [18] | [19] | [20]

O=C(O)C(F)(F)C(F)(F)C(F)(F)C(=O)O
not listed: [3] | [14]
inactive: all other assays above

CNS(=O)(=O)C(F)(F)C(F)(F)C(F)(F)C(F)(F)C(F)(F)C(F)(F)C(F)(F)C(F)(F)F
active: [4] 16.4 µM and 7.34 µM | [8] 2.71 µM and 3.58 µM | [13] 7.81 µM | [15] 8.13 µM and 9.41 µM | [19] 3.88 µM and 220 nM
inactive: [1] | [2] | [5] | [6] | [7] | [9] | [10] | [11] | [12] | [13] | [16] | [17] | [18] | [20]

C=CC(=O)OCC(F)(F)C(F)(F)C(F)(F)C(F)(F)C(F)(F)C(F)(F)C(F)(F)C(F)F
inactive: [1] | [2] | [6] | [7] | [8] | [9] | [10] | [11] | [13] | [15] | [16] | [17] | [18] | [19] | [20]
active: [4] 18.8 µM | [5] 30 µM and 19.5 µM | [6] 44.5 µM | [12] 30 µM

O=C(O)C(F)(F)C(F)(F)C(F)(F)OC(F)(F)F
not listed: [14]
inactive: all other assays above

O=C(O)C(F)(F)OC(F)(F)C(F)(F)OC(F)(F)C(F)(F)OC(F)(F)F
not listed: [3] | [14]
inactive: all other assays above
